This passage reports Potency results from PubChem BioAssay (NCATS).

A short description of assay [1]: Quantitative High-Throughput drug screen in 47 multiple myeloma cell lines against the NCATS MIPE library collection: U266_ATCC cell viability assay (AID 1919864). Note: nearly all actives have a fitted effect of over 35% in size. Conditions: U266 myeloma viability, CellTiter-Glo ATP luminescence, 48 h; series mostly up to 45.8 µM. The method, boiled down:
(§1)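 Plated at 500 cells per well, myeloma lines received MIPE 4.0 compounds by pin tool. Following 48 h culture at 37 °C, CellTiter-Glo luminescence gave viability relative to DMSO and media-only controls.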

Assay [2] is described as follows: Quantitative High-Throughput drug screen in 47 multiple myeloma cell lines against the NCATS MIPE library collection: XG1_PLB cell viability assay (AID 1919866). Note: nearly all actives have a fitted effect of over 35% in size. Conditions: CellTiter-Glo ATP, 48 h; series mostly up to 45.8 µM. The method, boiled down:
as §1

The nature of assay [3]: Quantitative High-Throughput drug screen in 47 multiple myeloma cell lines against the NCATS MIPE library collection: VP6_DJ cell viability assay (AID 1919867). Note: nearly all actives have a fitted effect of over 40% in size. To be noted: ATP luminescence, 48 h; series mostly up to 45.8 µM. A digest of the protocol: as §1
The nature of assay [4]: Quantitative High-Throughput drug screen in 47 multiple myeloma cell lines against the NCATS MIPE library collection: UTMC2_PLB cell viability assay (AID 1919868). Note: nearly all actives have a fitted effect of over 55% in size. Conditions: CellTiter-Glo ATP luminescence, 48 h; viability (% of DMSO control): at 45.8 µM (top of the series). The method, boiled down: as §1
Assay [5] is described as follows: Quantitative High-Throughput drug screen in 47 multiple myeloma cell lines against the NCATS MIPE library collection: PE2_PLB cell viability assay (AID 1919869). Note: nearly all actives have a fitted effect of over 35% in size. To be noted: PE2_PLB myeloma cells viability, ATP luminescence, 48 h; series mostly up to 45.8 µM. A digest of the protocol:
as §1

A short description of assay [6]: Quantitative High-Throughput drug screen in 47 multiple myeloma cell lines against the NCATS MIPE library collection: PCM6_Riken cell viability assay (AID 1919870). Note: nearly all actives have a fitted effect of over 30% in size. To be noted: CellTiter-Glo ATP, 48 h; series mostly up to 45.8 µM. A digest of the protocol: as §1
Assay [7] in a line: Quantitative High-Throughput drug screen in 47 multiple myeloma cell lines against the NCATS MIPE library collection: RPMI8226_ATCC cell viability assay (AID 1919871). Note: nearly all actives have a fitted effect of over 30% in size. Conditions: RPMI8226 myeloma viability, CellTiter-Glo ATP luminescence, 48 h; series mostly up to 45.8 µM. The method, boiled down: as §1
The nature of assay [8]: Quantitative High-Throughput drug screen in 47 multiple myeloma cell lines against the NCATS MIPE library collection: OPM2_DSMZ cell viability assay (AID 1919872). Note: nearly all actives have a fitted effect of over 30% in size. Conditions: OPM2 myeloma viability, CellTiter-Glo ATP luminescence, 48 h; series mostly up to 45.8 µM. A digest of the protocol:
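qHTS of the MIPE 4.0 collection: 500 myeloma cells/well, 48 h drug exposure at 37C in 5% CO2, then CellTiter-Glo for 5 min at room temperature before luminescence reading.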

Assay [9] in a line: Quantitative High-Throughput drug screen in 47 multiple myeloma cell lines against the NCATS MIPE library collection: KMS11_JCRBsus cell viability assay (AID 1919873). Note: nearly all actives have a fitted effect of over 50% in size. Conditions: KMS11 myeloma viability, CellTiter-Glo ATP luminescence, 48 h; series mostly up to 45.8 µM. The method, boiled down: as §1
Assay [10] is described as follows: Quantitative High-Throughput drug screen in 47 multiple myeloma cell lines against the NCATS MIPE library collection: XG6_PLB cell viability assay (AID 1919865). Note: nearly all actives have a fitted effect of over 40% in size. To be noted: XG6 myeloma viability, CellTiter-Glo ATP luminescence, 48 h; series mostly up to 45.8 µM. A digest of the protocol:
as §1

The structures appear in SMILES notation. Results filed as inconclusive are left out. Values without a mark were called inactive. The source made the active and inactive calls. Calls come from the whole dose curve; as a rule, active = well fitted cell-killing curve with a large enough effect; inconclusive = small, poorly fitted or top-dose-only effect, or effect the other way; inactive = no such curve, though single readings can be large or run the other way. Non-standard residues stand in square brackets, D forms with d. Residues, ends and D or L forms follow the SMILES beside them. *: point of attachment. Nva = CCC[C@H](N)C(=O)O; Cbz = O=C(OCc1ccccc1)*
Potency is the fitted concentration of half-maximal effect.

Take `CCC[C@@H](C=O)NC(=O)[C@H](CC(C)C)NC(=O)[C@H](CC(C)C)NC(=O)OCc1ccccc1` (Cbz-Leu-Leu-[Nva]-aldehyde): the Potency in assay [1] was 372 nM (active); in assay [2], 372 nM (active); in [3] it was 235 nM (active); in assay [4] it was 1480 nM (active); in [5], 418 nM (active); in [6] it was 469 nM (active). The results for the Potency in [7], in [8] and in assay [9] were 1320 nM (active), 1660 nM (active) and 148 nM (active), respectively.
Turning to `C#C[C@]1(O)CC[C@@H]2[C@@H]3CCc4cc(O)ccc4[C@H]3CC[C@@]21C`, the Potency was 14800 nM (active) in assay [1]; 4180 nM (active) in assay [10]; 3320 nM (active) in [3]; 16600 nM (active) in [5]; 14800 nM (active) in [6]; 10500 nM (active) in assay [9].
On to `O=[N+]([O-])c1cn2c(n1)OC[C@@H](OCc1ccc(OC(F)(F)F)cc1)C2`, for which the Potency in assay [1] is 18700 nM (active). Also, the Potency entry in assay [10], in [6], in assay [7] and in assay [9] was “inactive” each time.
Take `COc1ccc(S(=O)(=O)Nc2cccnc2Nc2ccc(O)cc2)cc1`: the Potency in assay [1] was 1050 nM (active); in assay [2] it was 16.6 nM (active); in assay [3] it was 187 nM (active); in assay [5], 148 nM (active); in assay [6], 235 nM (active); in assay [7], 526 nM (active). Also, the Potency in [8] was 118 nM (active); in [9], 41.8 nM (active).
Regarding `O=C(O)c1ccc(Nc2ncc3c(n2)-c2ccc(Cl)cc2C(c2c(F)cccc2F)=NC3)cc1`, the Potency in assay [1] is 20900 nM (active); in assay [2], 418 nM (active); in assay [3] it was 5900 nM (active); in assay [6] it was 16600 nM (active); in [7], 14800 nM (active); in assay [9] it was 132 nM (active).
For `CC(C)N1[N]C(=C2C=c3cc(O)ccc3=N2)c2c(N)ncnc21`, the Potency in [1] was 4180 nM (active); in assay [2], 93.5 nM (active); in [3] it was 264 nM (active); in assay [4], 187 nM (active); in assay [5], 148 nM (active); in assay [6] it was 1180 nM (active). Further, the Potency in assay [7] was 41.8 nM (active); in assay [8], 235 nM (active); in assay [9], 105 nM (active).
On to `O=C(Nc1cc2cc[nH]c2cn1)c1ccccc1`, for which the Potency in [1] was 11800 nM (active); in assay [2] it was 16600 nM (active); in assay [3] it was 18700 nM (active); in assay [4] it was 13200 nM (active); in [5], 10500 nM (active); in assay [6], 8330 nM (active). Besides, the results for the Potency in [7] and in [9] were 13200 nM (active) and 11800 nM (active), respectively.
Turning to `N#CNC(=NCCCCCCOc1ccc(Cl)cc1)Nc1ccncc1`, the Potency in [1] was 18700 nM (active); in [10], 18700 nM (active); in [6], 1 nM (active); in assay [7], 41.8 nM (active); in assay [8], 14.8 nM (active); in assay [9], 2.6 nM (active). Also, the Potency entry in assay [4] was “inactive”.
With `CCOC(=O)[C@@H](N)Cc1ccc(-c2cc(O[C@H](c3ccc(Cl)cc3-n3ccc(C)n3)C(F)(F)F)nc(N)n2)cc1`, the Potency in assay [1] was 23500 nM (active); in assay [10], 16600 nM (active); in assay [3], 26400 nM (active); in assay [5], 23500 nM (active); in [6], 18700 nM (active); in [9], 16600 nM (active).
In the case of `N#CC(=C(O)c1ccc(Cl)cc1Cl)c1nc2cc(Cl)ccc2c(=O)[nH]1`, the Potency result in [1], in assay [2], in assay [4], in assay [7], in [8] and in assay [9] was “inactive” each time. Moreover, in assay [3], the Potency is 16600 nM (active).
For `O=C1CSC(=O)N1C(CCc1ccncc1)COc1ccc(-c2cccc([N+](=O)[O-])c2)cc1` (stereo not given), the Potency in assay [1] is 8330 nM (active); in [10], 13200 nM (active); in [3], 4180 nM (active); in [5] it was 16600 nM (active); in [9], 11800 nM (active).
Consider `CC(=O)O[C@]1(C(C)=O)CC[C@H]2[C@@H]3C=C(C)C4=CC(=O)CC[C@]4(C)[C@@H]3CC[C@@]21C`, for which the Potency in assay [1] was 8330 nM (active); in assay [2], 6620 nM (active); in [3], 7430 nM (active); in assay [6] it was 6620 nM (active). In addition, the Potency result in assay [8] and in assay [9] was “inactive” throughout.
For `NC(=O)c1ncn([C@@H]2O[C@H](CO)[C@@H](O)[C@@H]2O)c1N`, the Potency entry in assay [1], in assay [10], in assay [5], in assay [6], in assay [7] and in [8] was “inactive” in each case.
For the compound `C=CCNc1c(O)cc2c(O)c1C[C@@H](C)C[C@H](OC)[C@@H](O)[C@@H](C)C=C(C)[C@H](OC(N)=O)[C@@H](OC)C=CC=C(C)C(=O)N2`, the Potency in assay [1] is 418 nM (active); in [10] it was 1050 nM (active); in assay [3] it was 118 nM (active); in assay [5], 1480 nM (active); in assay [6], 833 nM (active); in [7] it was 418 nM (active). Also, the Potency is 1660 nM (active) in assay [8] and 46.9 nM (active) in [9].
On to `CCC(C=C[C@@H]1OC(=O)C=C[C@H]1C)=C[C@H](C)CC=CC(C)=C[C@@H](C)C(=O)[C@@H](C)[C@H](O)[C@@H](C)CC(C)=CC(=O)O`, for which the Potency in [1] was 24.7 nM (active); in assay [2], 24.7 nM (active); in [3] it was 13.9 nM (active); in [4], 17.5 nM (active); in [5], 19.6 nM (active); in assay [6], 9.8 nM (active). The Potency in assay [7] was 31.1 nM (active); in assay [8] it was 27.7 nM (active); in assay [9], 13.9 nM (active).
